Data from PubChem BioAssay (NCI).
About 83,000 compounds went through this panel and 20% of them were active in at least one assay; those are over-represented in the sample as a whole.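 Testing used 96-well plates and a 48-hour single-concentration exposure. Example: -40 means 40% of the starting cells died.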 Active and inactive are the calls of the source. The calls were made as follows: active = growth percent below 10; inactive = the rest.

What was measured:
Assay in all cases: NCI-60 one-dose screen, 48 h (100 = growth as untreated, 0 = no growth, -100 = all killed)
NCI-H226 lung = settings: 10 µM
NCI-H322M lung = settings: 10 µM
HOP-62 NSCLC = settings: 10 µM
NCI-H460 lung = settings: 10 µM
NCI-H522 lung = settings: 10 µM
A549/ATCC NSCLC = settings: 10 µM
COLO 205 colon = settings: 10 µM
DU-145 prostate = settings: 10 µM
SF-268 CNS = settings: 10 µM
SF-295 CNS = settings: 10 µM
SF-539 CNS = settings: 10 µM
UACC-257 melanoma = settings: 10 µM
HT29 colon = settings: 10 µM
SNB-75 CNS = settings: 10 µM
U251 CNS = settings: 10 µM
PC-3 prostate = settings: 10 µM
SK-MEL-5 melanoma = settings: 10 µM
UACC-62 melanoma = settings: 10 µM
SK-MEL-2 melanoma = settings: 10 µM
HL-60(TB) leukemia = settings: 10 µM unless noted

Measured: growth

CC12OOC(C)(OO1)C2CCC(=O)NCCNc1ccnc2cc(Cl)ccc12 (stereo not given)
active: NCI-H522 lung -61.6%
inactive: NCI-H226 lung 93.7% | NCI-H322M lung 97.4% | HOP-62 NSCLC 89.9% | NCI-H460 lung 101% | A549/ATCC NSCLC 119% | COLO 205 colon 73% | DU-145 prostate 104% | SF-268 CNS 95.6% | SF-295 CNS 91.1% | SF-539 CNS 102% | UACC-257 melanoma 112% | HT29 colon 105% | SNB-75 CNS 101% | U251 CNS 110% | PC-3 prostate 98% | SK-MEL-5 melanoma 93.9% | UACC-62 melanoma 91.8% | SK-MEL-2 melanoma 105% | HL-60(TB) leukemia 88.9%

COc1cc2cc(C(=O)N3C[C@@H](CCl)c4c3cc(OC(=O)N3CCN(C)[C@@H]5CSSC[C@@H]53)c3ccccc43)[nH]c2c(OC)c1OC
active: NCI-H226 lung -26.1% | NCI-H322M lung -7.87% | HOP-62 NSCLC -32.3% | NCI-H460 lung -13.4% | NCI-H522 lung -55.8% | A549/ATCC NSCLC 7.2% | COLO 205 colon -55.6% | DU-145 prostate -4.86% | SF-268 CNS -17.8% | SF-295 CNS -8.99% | SF-539 CNS -72.4% | UACC-257 melanoma -15.4% | HT29 colon -6.59% | SNB-75 CNS -87.6% | U251 CNS 7.22% | PC-3 prostate -1.7% | SK-MEL-5 melanoma -32.2% | UACC-62 melanoma -91.4% | SK-MEL-2 melanoma -89% | HL-60(TB) leukemia 1.55%

O=C(/C=C/c1ccccc1)c1nc2ccccc2n1Cc1ccc(Br)cc1
active: NCI-H226 lung -71% | NCI-H322M lung -6.79% | HOP-62 NSCLC -68% | NCI-H460 lung -47% | NCI-H522 lung -73.8% | A549/ATCC NSCLC -3% | COLO 205 colon -74.7% | DU-145 prostate -48.3% | SF-268 CNS 3.91% | SF-295 CNS -71.9% | SF-539 CNS -93.4% | UACC-257 melanoma -51.1% | HT29 colon -60.3% | U251 CNS -92.9% | PC-3 prostate -31% | SK-MEL-5 melanoma -57% | UACC-62 melanoma -94.2% | SK-MEL-2 melanoma -51.1% | HL-60(TB) leukemia -14.4%
inactive: SNB-75 CNS 16.2%

Cc1ccc2[nH]c(=S)n(-c3ccc(F)cc3)c(=O)c2c1
inactive: NCI-H226 lung 97.6% | NCI-H322M lung 99% | HOP-62 NSCLC 96.3% | NCI-H460 lung 106% | NCI-H522 lung 97.9% | A549/ATCC NSCLC 100% | COLO 205 colon 134% | DU-145 prostate 110% | SF-268 CNS 106% | SF-295 CNS 98.9% | SF-539 CNS 94.8% | UACC-257 melanoma 104% | HT29 colon 107% | SNB-75 CNS 100% | U251 CNS 102% | PC-3 prostate 90% | SK-MEL-5 melanoma 98.3% | UACC-62 melanoma 90.7% | SK-MEL-2 melanoma 105% | HL-60(TB) leukemia 118%

CC[C@]12C=CCN3CC[C@@]4(c5ccc(OC)cc5N(C)[C@H]4[C@@](O)(C(=O)OC)[C@@H]1OC(=O)CCCC[P+](C1CCCCC1)(C1CCCCC1)C1CCCCC1)[C@@H]32
inactive: NCI-H322M lung 16.1% | A549/ATCC NSCLC 11.6%
active: NCI-H226 lung -22% | HOP-62 NSCLC 9.52% | NCI-H460 lung 5.27% | NCI-H522 lung -71.8% | COLO 205 colon -76.6% | DU-145 prostate 9.57% | SF-268 CNS -70.5% | SF-295 CNS -19.6% | SF-539 CNS -93.9% | UACC-257 melanoma -82.1% | HT29 colon -24% | SNB-75 CNS -81.4% | U251 CNS -87.9% | PC-3 prostate 3.69% | SK-MEL-5 melanoma -96.1% | UACC-62 melanoma -96.9% | SK-MEL-2 melanoma -88% | HL-60(TB) leukemia -36.7%

O=C(/C=C/c1cccc(Br)c1)c1nc2ccccc2n1Cc1ccc(F)cc1
inactive: NCI-H226 lung 14.5% | NCI-H322M lung 75.8% | HOP-62 NSCLC 38.3% | NCI-H460 lung 33.1% | NCI-H522 lung 59.4% | A549/ATCC NSCLC 52.2% | COLO 205 colon 79.3% | DU-145 prostate 30.2% | SF-268 CNS 62.6% | SF-295 CNS 62.9% | UACC-257 melanoma 55.1% | SNB-75 CNS 32.9% | PC-3 prostate 23.8% | SK-MEL-5 melanoma 58.3% | UACC-62 melanoma 22.4% | SK-MEL-2 melanoma 63.9%
active: SF-539 CNS 8.26% | HT29 colon 7.15% | U251 CNS -9.29% | HL-60(TB) leukemia 3.12%

CC(=C\C(=O)Oc1ccc2c3c1OC1C(O)CCC4(O)C(C2)N(CC2CCC2)CCC314)/C=C1\CCCc2ccccc21 (stereo not given)
active: UACC-257 melanoma -36.8% | HT29 colon 8.3% | UACC-62 melanoma -16.4%
inactive: NCI-H226 lung 56.3% | NCI-H322M lung 69.9% | HOP-62 NSCLC 85.6% | NCI-H460 lung 12.1% | NCI-H522 lung 47.2% | A549/ATCC NSCLC 48.9% | COLO 205 colon 39.4% | DU-145 prostate 82.1% | SF-268 CNS 73.5% | SF-295 CNS 63.2% | SF-539 CNS 67.8% | SNB-75 CNS 59.8% | U251 CNS 47.4% | PC-3 prostate 40.8% | SK-MEL-5 melanoma 45.5% | SK-MEL-2 melanoma 84.3% | HL-60(TB) leukemia 17.9%

CCOC(=O)C1=C(Nc2ccccc2)C(=O)OC12C(=O)Nc1ccccc12 (stereo not given)
inactive: NCI-H226 lung 115% | NCI-H322M lung 103% | HOP-62 NSCLC 97.6% | NCI-H460 lung 108% | NCI-H522 lung 96.5% | A549/ATCC NSCLC 112% | COLO 205 colon 119% | DU-145 prostate 114% | SF-268 CNS 95.7% | SF-295 CNS 107% | SF-539 CNS 97.6% | UACC-257 melanoma 101% | HT29 colon 111% | SNB-75 CNS 80.6% | U251 CNS 109% | PC-3 prostate 91.3% | SK-MEL-5 melanoma 107% | UACC-62 melanoma 93.5% | SK-MEL-2 melanoma 99.9% | HL-60(TB) leukemia 102%
